The supplement of paper PMC10981050
“And” between values parts separate entries of the source, which are not always exact repeats. Identical values can stand only once. Counter-ions that a name gives are not always drawn.

Legend:
Experiment in all cases: cell viability relative to vehicle control; higher = less cytotoxic
Conditions in all cases: 10 µM
K562 = system: K562
Summary of the method: (§1)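 After removal of identity-inconsistent compounds, the Selleck bioactive, kinase and epigenetic probe libraries were screened on CRISPR-edited mutant clones and isogenic wild-type clones of four leukaemia lines. Plates were 384-well, each well holding 2000 cells in 50 µL medium and receiving a single 10 µM acoustically dispensed dose. CellTiter-Glo luminescence was read 48 h later, after the supernatant was taken off. Genedata Screener was used to express viability as percent of the on-plate vehicle control.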

MARIMO = system: MARIMO
Summary of the method: as §1

MOLM14 = system: MOLM14
Summary of the method: as §1

OCI-AML2 = system: OCI-AML2
Summary of the method: as §1

SMILES	cell viability (K562; SRSF2 genotype: SRSF2 P95H/wt)	cell viability (K562; SRSF2 genotype: SRSF2 wt/wt) [%]	cell viability (MARIMO; SRSF2 genotype: SRSF2 P95H/wt) [%]	cell viability (MARIMO; SRSF2 genotype: SRSF2 wt/wt) [%]	cell viability (MOLM14; SRSF2 genotype: SRSF2 P95H/wt) [%]	cell viability (MOLM14; SRSF2 genotype: SRSF2 wt/wt) [%]	cell viability (OCI-AML2; SRSF2 genotype: P95H/wt) [%]	cell viability (OCI-AML2; SRSF2 genotype: wt/wt) [%]
COC(=O)C1=C(C)NC(C)=C(C(=O)OC)C1c1ccccc1[N+](=O)[O-] [Nifedipine (Adalat)]	76.5% and 90.2%	80.8	57.5	51.7	49.3	49.5	29.4	48.4
CN(C)CCC=C1c2ccccc2C(C)(C)c2ccccc21 [Melitracen hydrochloride]	68.2% and 69.9%	82.3	62.9	69.7	63.8	77.6	61.3	65.3
CC/C(=C(\c1ccc(O)cc1)c1ccc(OCCN(C)C)cc1)c1ccccc1 [4-Hydroxytamoxifen]	27.4% and 32.6%	28	55.8	53.5	32.9	27.8	22.6	39.5
CN(C/C=C/C#CC(C)(C)C)Cc1cccc2ccccc12 [Terbinafine hydrochloride (Lamisil)]	88.5% and 88.7%	90.3	87.8	105	86.8	99.9	87.4	97.6
NC(=O)c1cnc(NCCc2ccc(O)c(Cl)c2)nc1NCc1ccccc1	34.2% and 38.5%	33.3	8.49	5.28	5.95	1.62	8.8	13.2
NC(=O)c1[nH]cnc1N [4-Amino-5-imidazolecarboxamide]	101% and 104%	105	101	107	99.1	108	97.3	108
N#CC(=C(/N)Sc1ccccc1N)/C(C#N)=C(\N)Sc1ccccc1N	70.5% and 77.5%	72.7	38.2	37.1	54.9	57.2	48.9	48.1
CC(C)c1nc(CN(C)C(=O)N[C@@H](CCN2CCOCC2)C(=O)N[C@H](CC[C@H](Cc2ccccc2)NC(=O)OCc2cncs2)Cc2ccccc2)cs1 [Cobicistat (GS-9350)]	88.4% and 101%	95.7	94.7	104	94.3	98.3	95	83.8
CC#CC(=O)N1CC[C@@H](n2c(=O)n(-c3ccc(Oc4ccccc4)cc3)c3c(N)ncnc32)C1 [ONO-4059 (GS-4059) hydrochloride]	91% and 102%	95.7	97.2	107	91.4	95.8	91	88.9
Cc1ccc(CN(CC(O)COc2cccc3[nH]ccc23)C(C)(C)C)cc1 (stereo not given)	71% and 71.5%	66.8	67	76.8	68	74	83.4	86.2
Cc1cccc(-c2[nH]ncc2-c2ccc3ncccc3n2)n1	97.9% and 108%	107	107	114	94.6	105	78.9	83.5
COc1ccc(-c2ccc3c(N4CCOCC4)nc(N4C[C@@H](C)O[C@@H](C)C4)nc3n2)cc1CO	45.8% and 54.8%	46.6	60.9	50.6	37	29.8	33.4	34.5
Oc1ccc(-c2c(-c3ccccc3)nn3c(C(F)(F)F)cc(C(F)(F)F)nc23)cc1	87.4% and 87.6%	83	85.7	93.3	75.9	86.1	92	103
CCN(CC)CC(O)CNc1ccc(NCC2CO2)c2c1C(=O)c1ccccc1C2=O (stereo not given)	1.64% and 0.64%	3.62	1.76	2.11	2.26	0.31	0.66	0.95
CCCC(=O)NCCc1csc(-c2ccc(Cl)cc2)n1 [Azoramide]	86.4% and 89.4%	98.4	79.9	83.8	102	99.5	71.1	75.5
O=C1C(c2[nH]c3ccc(S(=O)(=O)O)cc3c2O)=Nc2ccc(S(=O)(=O)O)cc21 [Indigo carmine]	98.1% and 93.6%	94.2	94.5	106	83.1	99.5	79.9	84
C=C(C)[C@@H]1CC[C@]2(C)CC[C@]3(C)[C@H](CC[C@@H]4[C@@]5(C)CC[C@H](O)C(C)(C)[C@@H]5CC[C@]43C)[C@@H]12 [Lupeol]	106%	113	109	108	105	109	108	108
O=S(=O)(c1cccc2cnccc12)N1CCCNCC1 [Fasudil HCl (HA-1077)]	97.2% and 90.4%	94	81.6	92.8	75	94.4	70.3	75.3

SMILES	cell viability (K562; SRSF2 genotype: SRSF2 P95H/wt)	cell viability (K562; SRSF2 genotype: SRSF2 wt/wt) [%]	cell viability (MARIMO; SRSF2 genotype: SRSF2 P95H/wt) [%]	cell viability (MARIMO; SRSF2 genotype: SRSF2 wt/wt) [%]	cell viability (MOLM14; SRSF2 genotype: SRSF2 P95H/wt) [%]	cell viability (MOLM14; SRSF2 genotype: SRSF2 wt/wt) [%]	cell viability (OCI-AML2; SRSF2 genotype: P95H/wt) [%]	cell viability (OCI-AML2; SRSF2 genotype: wt/wt) [%]
C[C@H]1COc2c(N3CCN(C)CC3)c(F)cc3c(=O)c(C(=O)O)cn1c23 [Levofloxacin hydrate]	93.5% and 91%	95.8	94.3	98.4	97.2	97.9	93.3	92.1
O=C1NC(=O)C(=Cc2ccc(-c3ccc(F)cc3)o2)S1 (stereo in doubt)	102% and 101%	97.1	93.1	92.5	113	108	94.6	95.8
O=Cc1ccc(O)c(O)c1 [3,4-Dihydroxybenzaldehyde]	95.8% and 92.8%	93.7	77.4	91.9	91.3	99.4	88.9	92.4
Cn1nccc1Nc1nccc(-c2cc3c(s2)C(C)(C)N(CCN2CCOCC2)C3=O)n1	77.8% and 81.6%	76.5	39.5	40.1	42.6	37	38.6	43.2
O=C1Cc2c([nH]c3ccc(Br)cc23)-c2ncccc2N1 [1-Azakenpaullone]	109% and 116%	104	122	127	128	122	153	148
CC(=O)c1ccc2c(c1)c1cc(C(C)=O)ccc1n2CCNC(C)C	5.79% and 17.9%	9.91	5.2	2.54	2.29	0.66	4.6	20.6
COc1cc(N2CCC(N)CC2)ccc1Nc1ncc(Cl)c(-c2c[nH]c3ccccc23)n1	14.5% and 15.7%	7.15	37.8	33.6	1.81	5.73	6	16.7
N=C(N)N [Guanidine (Aminoformamidine) HCl]	94.2% and 97%	103	104	98.3	97	98.7	102	98.1
CO/N=C(\C(=O)N[C@@H]1C(=O)N2C(C(=O)O)=C(Cn3ccc(=N)n3CCO)CS[C@H]12)c1csc(N)n1 [Cefoselis sulfate]	95.5% and 104%	94	92.6	98	100	101	103	96.8
CC(=O)OCC(CCn1cnc2cnc(N)nc21)COC(C)=O [Famciclovir (Famvir)]	103% and 95.1%	90.8	99.7	104	99.3	97.5	94.7	98
C=C(C)[C@@H]1CC[C@]2(C(=O)O)CC[C@]3(C)[C@H](CC[C@@H]4[C@@]5(C)CC[C@H](O)[C@@](C)(CO)[C@@H]5CC[C@]43C)[C@@H]12 [23-Hydroxybetulinic acid]	93.7% and 96.8%	91.1	96.6	107	100	103	103	109
Cc1c(C(=O)NN2CCCCC2)nn(-c2ccc(Cl)cc2Cl)c1-c1ccc(Cl)cc1	81.6% and 88%	74.5	93.7	93	88.5	87	91.8	90.9
O=C1C=C2C=C[C@@H](O)[C@H](O)[C@H]2O1 [Griffonilide]	101%	96.4	98.7	104	99.3	97.2	103	100
Cc1cn([C@H]2C=C[C@@H](CO)O2)c(=O)[nH]c1=O [Stavudine]	104% and 107%	98.3	95	96.1	102	103	97.2	110
O=C(O)c1ccc(Nc2ncc3c(n2)-c2ccc(Cl)cc2C(c2c(F)cccc2F)=NC3)cc1	66.5% and 78.8%	68.1	80.4	88.1	51.4	35.4	41.3	38.8
Clc1ccccc1C(c1ccccc1)(c1ccccc1)n1ccnc1 [Clotrimazole (Canesten)]	92.1% and 91.2%	75.9	81.5	87.3	89.4	84.6	77.4	90
S=C(NCc1ccc2c(c1)OCO2)N1CCN(c2ncnc3c2oc2ccccc23)CC1 [Amuvatinib (MP-470)]	62.3% and 74.9%	64.2	50.3	41.5	68.2	76.4	28	42.5
